High-throughput results as filed in PubChem.
Pf Dd2 growth: Plasmodium falciparum Dd2 growth inhibition. P. falciparum Dd2 growth, SYBR Green, 72 h. Potency, µM (doses to about 28.9 µM), for the others: top-dose activity, negative = inhibition, usual class: inhibitors. 120,000 compounds, 4.3% hits. AID 1347417; active means well fitted inhibition curve with a large enough effect;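 further: plate controls were DMSO vehicle for no effect and reference drug for full effect; nearly all actives have a fitted effect of over 65% in size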
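Readout: SYBR Green fluorescence, 485 nm excitation, 535 nm emission, after ~16 h lysis at 37C. Before that, Dd2-infected red cells (2.5% hematocrit) grew 72 h with compound, 29 uM top final concentration.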
* marks the source's active call; other numbers are inactive results; i = inactive; [ ] = remark or other dose. Shown is part of a subset that was picked to be rich in hits. Potency means the concentration at half of the fitted maximal effect.

SMILES	Pf Dd2 growth
COc1cccc(NC(=O)CCC2CCN(C(=O)c3cc4ccccc4cn3)CC2)c1	-28%
Cc1cc(C(=O)NCC2(COc3ccc(C(F)(F)F)cn3)C[C@@H](O)[C@@H](O)C2)no1 (some centres not stated)	-25%
CCn1cc(CN2C[C@@H](COC)[C@H](C(=O)N(C)C)C2)cn1	7%
OCC1CN(Cc2ccoc2)CCC12CCN(Cc1cccc(O)c1)CC2 (configuration not stated)	7%
Cc1cn2nc(C(=O)N3CCC(NC(=O)c4ccccc4Cl)CC3)cc2c(=O)[nH]1	31%
CCOC(=O)c1cccc(NC(=O)CCn2nc(C)c3c(C)n(-c4ccccc4)nc3c2=O)c1	2.5µM*
CC(C)NC(=O)N1CNC(=O)C12CCN(C(=O)CN)CC2	1%
CN1c2cc(C(=O)Nc3cccc(Cl)c3)ccc2C(=O)N2CCCCCC21 (configuration not stated)	i
Cc1ccc(CN2CC[C@H](c3nnc(-c4ccccc4)o3)C2)cc1	10µM*
CC(C)C(=O)N1Cc2ccccc2CC2(CCCN(CC3CCOCC3)C2)C1 (configuration not stated)	7.1µM*
CC(C)CCNC(=O)c1nn(C)c2c1CSc1ccccc1-2	-20%
O=C(Cn1cccc1-c1nc(-c2ccccc2)no1)NCc1ccc(F)cc1Cl	i
CC(C)(C)c1ccc(OCc2nc3ccccc3n2CCOc2ccccc2)cc1	-21%
O=C(NCCCn1ccnc1)c1nc(-c2ccccc2)cc2[nH]ccc12	11µM*
CC(=O)N1CCC(C2CCN(C(=O)C3CNC3)C2)CC1 (configuration not stated)	4%
COc1cccc(-n2c(-c3ccccc3F)nc3c(cnn3-c3ccc(C)cc3)c2=O)c1	8.9µM*
Cc1cn2nc(C(=O)N3CCC(NC(=O)c4cccc(Cl)c4)CC3)cc2c(=O)[nH]1	i
CCOc1cccc(-c2nnc(CCC(=O)NCCc3ccccc3)c(=O)[nH]2)c1	i
COc1cc(C)c2c(c1C)C[C@H]([C@H](C)C(=O)O)CC2	-13%[44.1 µM]
COc1ccccc1CC(=O)N1CCCc2ncc(C(=O)N(C)c3ccccc3)cc21	-4%[44.1 µM]
COc1ccccc1CC(=O)N1CCCc2ncc(C(=O)N3CCCC[C@@H]3Cc3ccccc3)cc21	7.9µM*
Cc1ccc(C)c(Nc2nn3c(=O)c4ccc(C(=O)NCc5ccccc5)cc4nc3s2)c1	-11%
Cc1ccc(-n2nc(C)c([C@@H]3C=C[C@@H](NC(=O)CC(C)(C)CC(=O)O)C3)c2C)cc1Cl	i
O=C(c1ccccc1F)N1CCCC2(CC(c3cccnc3)=NO2)C1 (configuration not stated)	13%
CCOC(=O)Cn1cnc2onc(-c3ccc(F)cc3)c2c1=O	14%
SMILES	Pf Dd2 growth
COc1ccc(C(=O)N2CCC3(CC2)OCC(C(=O)N2CCCC2)N3C(=O)c2ccc(F)cc2)cc1 (configuration not stated)	-2%
Cc1ccc(NC(=O)Cn2cccc2-c2nc(-c3ccc(F)cc3)no2)cc1F	-3%
COc1cc(C(=O)Nc2ccc(NC(=O)c3ccc(C(C)(C)C)cc3)cc2)cc(OC)c1OC	i
CC(C)C[C@H](NC(=O)Cn1nc2c(cc1=O)CCCCC2)c1nnc2ccccn12	-8%
Cc1ccc(C2=NC3(CCN(C(=O)c4ccc5c(c4)OCO5)CC3)ON2)cc1	i
COc1ccccc1CN1CCNc2cc(Nc3ccccc3)ncc2C1	6.3µM*
Cc1ccc(C(=O)N2CCC(CCC(=O)NCc3nc4ccccc4n3C)CC2)cc1	-40%
COc1ccccc1Nc1ncc2c(n1)CN(C(=O)c1ccc(Oc3ccccc3)cc1)CCN2	8.9µM*
Fc1ccc(C2Cn3nnc(-c4nc(-c5cccc(C(F)(F)F)c5)no4)c3CO2)cc1 (configuration not stated)	-17%
CCn1cc(-c2ccc(C)cc2)cc1C(=O)N1CCN(c2ccccn2)CC1	-33%
COc1cccc(-c2nc(N3CCOCC3)cc3c2CN(CC(F)(F)F)C3=O)c1OC	-1%[44.1 µM]
CN(C)c1ccc(C(=O)N2Cc3[nH]cnc3CC2C(=O)O)cn1 (configuration not stated)	-20%
CN(C)c1ccc2ncc(Nc3ccccc3Cl)n2n1	-16%[44.1 µM]
CCc1nc2c(c(-c3ccc(Cl)cc3)n1)CN(C(=O)Nc1ccccc1)CC2	11µM*
CN(C)C1(Cc2cc(-c3ccc(F)cc3)on2)COC1	14%[44.1 µM]
CCOc1ccc(NC(=O)c2c(NC(=O)c3ccncc3)sc3c2CCC(C(C)(C)C)C3)cc1 (configuration not stated)	i
COCc1nc(C2CC(=O)N(C3CCCCC3)C2)no1 (configuration not stated)	13%
NCCCC(=O)N1CCCCC1c1nnc2n1CCNC2 (configuration not stated)	-13%
CC(=O)N1CCC(c2nn(-c3ccccc3)c(=O)[nH]2)CC1	-24%[44.1 µM]
Cc1ccc(S(=O)(=O)Nc2ccc(C)n(CC(=O)N(C)C)c2=O)cc1	i
Cc1cc(Nc2ccc(Cl)cc2C)nc(-n2nc(C)cc2C)n1	3.5µM*
Cc1ccc(CNS(=O)(=O)c2c(C(=O)N3CCC(C)CC3)c(C)n(C)c2C)cc1	12%
Cc1ccsc1C(=O)N1CCCC(Cc2nc(C3CCOCC3)no2)C1 (configuration not stated)	-6%
COc1ccccc1CCC(=O)N[C@@H]1CN(c2ncccn2)C[C@H]1CN(C)C	-18%
COCCNC(=O)C[C@@H]1C[C@@H](C(C)C)[C@H](CNC(=O)c2cnccn2)C=C1C	2%[44.1 µM]
SMILES	Pf Dd2 growth
COc1cccc(-n2c(SCC(=O)c3ccc(Cl)cc3)nc3c([nH]c4ccccc43)c2=O)c1	i
CCn1c(COc2ccc(Cl)cc2Cl)nc2ccccc21	-19%
COCCN[C@H]1[C@@H]2OC[C@@H](O2)[C@@H](NCc2ccc(-c3ccccc3)cc2)[C@@H]1O	10µM*
CCCC(=O)N1CC(=O)Nc2ccc(Cl)cc2C1c1ccccc1 (configuration not stated)	-10%
CCS(=O)(=O)N1CCCCCCNC(=O)[C@@H]2C[C@@H](C(=O)N3CCN(c4ccccn4)CC3)C[C@@H]21	-15%
O=C1NC2(CCN(C(=O)c3ccc(C(F)(F)F)cc3)CC2)COc2ccccc21	1.1µM*
COc1ccc(C(=O)N2C[C@@H](F)C[C@H]2C(=O)N2CCCCC2)cc1	3%
CN1CCCCCC(O)c2cc(C(=O)NCc3nc4ccccc4n3C)ccc21 (configuration not stated)	i
CN1CC(=O)N(C2CCC2)Cc2c(NCCO)ncnc21	-5%[44.1 µM]
Cc1cc(C)cc(N2CCC(NC(=O)c3ccc4[nH]ccc4c3)C2=O)c1 (configuration not stated)	-23%
O=C(Nc1cccc(-c2nnc3n2CCCC3)c1)c1cc(C2CC2)[nH]n1	4µM*
CN(Cc1cccnc1)C(=O)[C@H]1CN(Cc2ccccc2)C[C@H]1C(=O)O	i
Cc1ccc(CSc2nc(N)cc(N3CCN(CCCO)CC3)n2)cc1	i
CNc1nc2c(c(C(=O)N3CCCC3)n1)CN(C(=O)C1CC(C(C)C)=NO1)CC2 (configuration not stated)	11%
